Results taken from PubChem BioAssay (NCI).
“And” between values parts separate entries of the source, which are not always exact repeats. Equal entries are not always repeated. Compounds without any hit were thinned out: in the full panel of roughly 83,000, 20% have a hit.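 How to read the values: 0–100, growth inhibition (40 = 60% inhibited); 0, no net growth; -100 to 0, cell death (-40 = 40% of starting cells died; -100 = all dead).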 The source made the active and inactive calls. The calls were made as follows: active = growth percent below 10; inactive = the rest.

Columns and labels:
Assay in all cases: NCI-60 one-dose screen, 48 h (100 = growth as untreated, 0 = no growth, -100 = all killed)
Conditions in all cases: 10 µM unless noted
SR leukemia = tested on: SR leukemia
RPMI-8226 leukemia = tested on: RPMI-8226 leukemia
OVCAR-5 ovarian = tested on: OVCAR-5 ovarian
OVCAR-4 ovarian = tested on: OVCAR-4 ovarian
SK-OV-3 ovarian = tested on: SK-OV-3 ovarian
IGROV1 ovarian = tested on: IGROV1 ovarian
OVCAR-3 ovarian = tested on: OVCAR-3 ovarian
HS 578T breast = tested on: HS 578T breast
NCI/ADR-RES ovarian = tested on: NCI/ADR-RES ovarian
OVCAR-8 ovarian = tested on: OVCAR-8 ovarian

Row | SMILES | growth (SR leukemia) | growth (RPMI-8226 leukemia) | growth (OVCAR-5 ovarian) | growth (OVCAR-4 ovarian) | growth (SK-OV-3 ovarian) | growth (IGROV1 ovarian) | growth (OVCAR-3 ovarian) | growth (HS 578T breast) | growth (NCI/ADR-RES ovarian) | growth (OVCAR-8 ovarian)
1 | COc1cc(/C=C/C(=O)c2ccc(NC(=O)CSc3nnc(-c4cc(-c5ccccc5)nc5ccccc45)n3-c3ccccc3)cc2)cc(OC)c1OC | 58% (inactive) | 72.3% (inactive) | 93.6% (inactive) | 103% (inactive) | 101% (inactive) | 110% (inactive) | 98.5% (inactive) | 90.4% (inactive) | 86.7% (inactive) | –
2 | O=C1CCc2c(sc3[nH]c(=S)n(Cc4ccc(Cl)cc4)c(=O)c23)C1 | 17.9% (inactive) | -25.5% (active) | 11.7% (inactive) | 12.4% (inactive) | -10.1% (active) | 23.3% (inactive) | 6.66% (active) | 5.06% (active) | -0.97% (active) | –
3 | O=Nc1ccc(NO)c2ccccc12 | 106% (inactive) and 43.8% (inactive) | 92.2% (inactive) and 54.7% (inactive) | 109% (inactive) and 116% (inactive) | 92.3% (inactive) and 35.8% (inactive) | 94.2% (inactive) and 106% (inactive) | 86.1% (inactive) and 61.5% (inactive) | 98.7% (inactive) and 0.0919% (active) | 85.4% (inactive) and 96.3% (inactive) | 97.5% (inactive) and 14.5% (inactive) | –
4 | OCCN1CCN(c2cc(-c3cccc(OC(F)(F)F)c3)nc3ccc(N4CCCC4)cc23)CC1 | 3.39% (active) | 43.1% (inactive) | 69.4% (inactive) | – | 74.5% (inactive) | 36.9% (inactive) | – | 53.9% (inactive) | 48.5% (inactive) | –
5 | COc1ccc(Oc2nc(Nc3ccc(N4CCOCC4)cc3)ncc2NC(=O)c2cc(OC)cc(OC)c2)cc1 | 34.7% (inactive) | 53.2% (inactive) | 123% (inactive) | 81.3% (inactive) | 102% (inactive) | 83.8% (inactive) | 83.5% (inactive) | 76.7% (inactive) | 81.6% (inactive) | –
6 | Nc1nc(Nc2ccc(F)cc2)nn1C(=O)c1cc(Cl)ccc1Cl | 37.5% (inactive) | 97.1% (inactive) | 59.5% (inactive) | 92.8% (inactive) | 118% (inactive) | 62.6% (inactive) | 72.7% (inactive) | 56.1% (inactive) | 69.1% (inactive) | –
7 | N=C(N)SCc1c2ccccc2c(CSC(=N)N)c2ccccc12 | -11.1% (active) | 46% (inactive) | 102% (inactive) | 80.6% (inactive) | 81.4% (inactive) | 80.6% (inactive) | 93.5% (inactive) | 85.5% (inactive) | 103% (inactive) | –
8 | OCCN1CCN(CC/C=C2\c3ccccc3Sc3ccc(Cl)cc32)CC1 | – | -35.8% (active) and -38.4% (active) | 41.8% (inactive) and 63.4% (inactive) | 71.9% (inactive) and 128% (inactive) | 77.8% (inactive) and 77.2% (inactive) | 26.3% (inactive) | 42.4% (inactive) and 37.7% (inactive) | 1.43% (active) and 32.3% (inactive) | 58.2% (inactive) and 76.6% (inactive) | –
9 | Cc1c(C(C)(C)O)cn2ncnc(Oc3ccc(NC(=O)Nc4ccc(Cl)c(C(F)(F)F)c4)cc3)c12 | -3.12% (active) | 37% (inactive) | 100% (inactive) | 21% (inactive) | 83.9% (inactive) | 37.6% (inactive) | 26.2% (inactive) | 49.4% (inactive) | 64% (inactive) | –
10 | Cc1ccc(C(=O)Nc2nc3c(s2)CN(Cc2ccccc2)CC3)cn1 | 64% (inactive) | 77.8% (inactive) | 103% (inactive) | 78.7% (inactive) | 89.2% (inactive) | 82.4% (inactive) | – | 98.3% (inactive) | 70.5% (inactive) | –
11 | Cc1ccc(-c2nc(SCC(=O)c3ccc(C#N)cc3)[nH]c(=O)c2C#N)cc1 | -40.6% (active) | 123% (inactive) | 94.8% (inactive) | 94.5% (inactive) | 82.4% (inactive) | 99.9% (inactive) | 97.9% (inactive) | 113% (inactive) | 101% (inactive) | –
12 | CCOC(=O)c1cnn(-c2ccc(S(N)(=O)=O)cc2)c1N | 95.5% (inactive) | 94.1% (inactive) | 89.2% (inactive) | 103% (inactive) | 104% (inactive) | 97.9% (inactive) | 134% (inactive) | 110% (inactive) | 96.1% (inactive) | –
13 | O=C(N=Nc1c(O)[nH]c2ccccc12)Nc1ccc(Br)cc1 | 76.7% (inactive) | 66.9% (inactive) | 81.4% (inactive) | 102% (inactive) | 97% (inactive) | 85.2% (inactive) | 97.4% (inactive) | 87.4% (inactive) | 97.2% (inactive) | –
14 | Cc1ccc2[nH]c(=S)[nH]c(=O)c2c1 | 90.7% (inactive) | 109% (inactive) | 107% (inactive) | – | 105% (inactive) | 103% (inactive) | 105% (inactive) | 104% (inactive) | 104% (inactive) | –
15 | Cc1ccc(-c2nc3nc(-c4ccc(F)cc4)nc(N4CCCNCC4)c3o2)cc1 | -37.3% (active) | -62.4% (active) | -97.3% (active) | -89% (active) | -88.8% (active) | -88.3% (active) | -96% (active) | -75.9% (active) | -77.7% (active) | –
16 | CCCN1C(=O)/C(=c2\sc3n(c2=O)NC2C(N=3)N(CC)C(=O)N2CC)c2ccccc21 (stereo not given) | 30.6% (inactive) | 45.5% (inactive) | 39.6% (inactive) | 63% (inactive) | 63.6% (inactive) | 38.9% (inactive) | 9.19% (active) | 27.8% (inactive) | 8.06% (active) | –
17 | COc1ccc(-c2cc(-c3cccnc3)nc3sc4c(Cl)nnnc4c23)cc1OC | 6.41% (active) | 58% (inactive) | 118% (inactive) | 96.5% (inactive) | 109% (inactive) | 81.6% (inactive) | 91.9% (inactive) | 89.2% (inactive) | 108% (inactive) | –
18 | COc1cc(OC)cc(-c2ccc(-c3ccc(C(=N)N)cn3)s2)c1 | 6.61% (active) | -1.98% (active) | 89.8% (inactive) | 28.4% (inactive) | 82.2% (inactive) | 78.4% (inactive) | 5.54% (active) | 84.9% (inactive) | 95.4% (inactive) | –
19 | COc1cc(/C=N/NC(=O)CCN2c3ccccc3Sc3ccccc32)cc(OC)c1OC | 72% (inactive) | 54.7% (inactive) | 89% (inactive) | 68.3% (inactive) | 105% (inactive) | 91.2% (inactive) | 99.5% (inactive) | 93.7% (inactive) | 87.6% (inactive) | –
20 | COc1ccc(-c2nnc3n(C)c(=O)c4ccccc4n23)cc1O | 21.4% (inactive) | 15.9% (inactive) | 66% (inactive) | 53.6% (inactive) | 14.9% (inactive) | 55.7% (inactive) | – | 29.5% (inactive) | 15.5% (inactive) | –
21 | CCOC(=O)c1ccc(Nc2ncnc3c2cnn3-c2cccc(F)c2)cc1 | 94.7% (inactive) | 99.5% (inactive) | 97.1% (inactive) | 99.7% (inactive) | 120% (inactive) | 98.7% (inactive) | 112% (inactive) | 95.9% (inactive) | 103% (inactive) | –
22 | CCN(CC)CCOc1ccccc1C | 111% (inactive) | 103% (inactive) | 97.2% (inactive) | 111% (inactive) | 103% (inactive) | 109% (inactive) | – | 119% (inactive) | 124% (inactive) | –
23 | COC(=O)/C=C1/SC(N2N=C(c3cccs3)CC2c2ccc(F)cc2)=NC1=O (stereo not given) | 7.77% (active) | -24.2% (active) | 79.1% (inactive) | – | 89.2% (inactive) | 32.3% (inactive) | – | 84.6% (inactive) | 51.9% (inactive) | 44.1% (inactive)
24 | CC12OC(CC(O)C1O)n1c3ccccc3c3c4c(c5c6ccccc6n2c5c31)C(=O)N(CCN1CCOCC1)C4=O (stereo not given) | 1.71% (active) | 6.35% (active) | 24.7% (inactive) | 22.9% (inactive) | -8.93% (active) | 5.73% (active) | 20.8% (inactive) | 23.1% (inactive) | 15.4% (inactive) | –
25 | COc1ccc2c(c1)CCNC21C(=O)Nc2c(Br)cc(Br)cc21 (stereo not given) | 96.4% (inactive) | 106% (inactive) | 91.3% (inactive) | 95.2% (inactive) | 84.2% (inactive) | 82.4% (inactive) | 101% (inactive) | 94.8% (inactive) | 104% (inactive) | –
26 | N#C/C(=C\c1ccccc1Cl)c1cc2ccccc2[nH]1 | 60% (inactive) | 77.1% (inactive) | 95.8% (inactive) | 96.4% (inactive) | 76.3% (inactive) | 84.7% (inactive) | 101% (inactive) | 92.9% (inactive) | 95.5% (inactive) | –
27 | Nc1nc2ccccc2c2c(=O)c3ccc(Cl)cc3sc12 | 84.4% (inactive) | 95.7% (inactive) | 101% (inactive) | 92.1% (inactive) | 98.4% (inactive) | 102% (inactive) | 104% (inactive) | 89.3% (inactive) | 110% (inactive) | –
